Tests used:
Assay in all cases: log2 ratio of Biotin-Ahx-Ub-VS probe labelling (fragment/DMSO); higher = less target engagement (more negative = stronger competition), active = hit call of the paper (q ≤ 0.05, log2 ratio ≤ -1)
Conditions in all cases: compound concentration: 200 uM; treatment time: 3 h
USP42 = target: T1, USP42 (UniProt Q9H9J4)
T1 sequence (whole entry): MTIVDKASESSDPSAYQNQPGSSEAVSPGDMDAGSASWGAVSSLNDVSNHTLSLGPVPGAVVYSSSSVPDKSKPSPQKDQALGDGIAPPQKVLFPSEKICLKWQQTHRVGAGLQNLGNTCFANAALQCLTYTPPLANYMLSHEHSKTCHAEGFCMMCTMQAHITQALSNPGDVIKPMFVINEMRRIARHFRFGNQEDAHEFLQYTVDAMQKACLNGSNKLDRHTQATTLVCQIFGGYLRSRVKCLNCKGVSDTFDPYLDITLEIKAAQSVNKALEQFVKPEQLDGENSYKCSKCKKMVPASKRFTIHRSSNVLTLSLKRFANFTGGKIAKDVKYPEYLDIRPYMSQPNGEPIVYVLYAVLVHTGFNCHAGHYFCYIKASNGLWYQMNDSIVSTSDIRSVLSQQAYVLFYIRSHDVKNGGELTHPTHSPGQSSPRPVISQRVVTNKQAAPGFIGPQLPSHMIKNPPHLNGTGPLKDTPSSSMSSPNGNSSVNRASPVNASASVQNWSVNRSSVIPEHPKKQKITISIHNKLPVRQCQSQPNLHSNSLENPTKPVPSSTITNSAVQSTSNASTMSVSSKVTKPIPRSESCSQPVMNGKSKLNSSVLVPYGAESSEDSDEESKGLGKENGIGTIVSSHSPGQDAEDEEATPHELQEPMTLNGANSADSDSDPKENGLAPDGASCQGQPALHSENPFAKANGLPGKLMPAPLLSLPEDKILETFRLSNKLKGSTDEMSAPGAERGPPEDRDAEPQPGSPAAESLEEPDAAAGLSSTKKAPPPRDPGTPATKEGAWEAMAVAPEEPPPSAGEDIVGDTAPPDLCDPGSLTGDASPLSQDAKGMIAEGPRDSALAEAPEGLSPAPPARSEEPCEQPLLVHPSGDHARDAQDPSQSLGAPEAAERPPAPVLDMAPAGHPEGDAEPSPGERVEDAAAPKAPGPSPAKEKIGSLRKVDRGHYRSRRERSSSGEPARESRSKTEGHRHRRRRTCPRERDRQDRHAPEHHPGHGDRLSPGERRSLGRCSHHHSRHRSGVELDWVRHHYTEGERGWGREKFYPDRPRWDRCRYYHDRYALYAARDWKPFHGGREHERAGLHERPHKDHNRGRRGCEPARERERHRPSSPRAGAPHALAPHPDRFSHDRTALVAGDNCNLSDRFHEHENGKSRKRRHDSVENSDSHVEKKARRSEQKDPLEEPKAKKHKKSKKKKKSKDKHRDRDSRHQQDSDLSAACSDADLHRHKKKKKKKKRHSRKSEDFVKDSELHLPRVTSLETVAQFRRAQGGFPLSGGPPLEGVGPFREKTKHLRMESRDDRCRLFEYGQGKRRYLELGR
Procedure, shortened: (§1)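 Each value is an average log2 ratio of fragment to vehicle, tested by unpaired t-test. The underlying Spectronaut label-free quantities were global-median-normalised, and only proteins with ≥2 unique peptides were included. Triplicate HEK293T lysate samples (495 µg) were exposed to fragment at 200 µM or vehicle for 3 h, then to Biotin-Ahx-Ub-VS at 0.5 µM final for 1 h, before NeutrAvidin enrichment of labelled DUBs, LysC and trypsin digestion, and diaPASEF LC-MS/MS.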

USP46 = USP46 (UniProt P62068)
Chain of USP46 (P62068 whole entry): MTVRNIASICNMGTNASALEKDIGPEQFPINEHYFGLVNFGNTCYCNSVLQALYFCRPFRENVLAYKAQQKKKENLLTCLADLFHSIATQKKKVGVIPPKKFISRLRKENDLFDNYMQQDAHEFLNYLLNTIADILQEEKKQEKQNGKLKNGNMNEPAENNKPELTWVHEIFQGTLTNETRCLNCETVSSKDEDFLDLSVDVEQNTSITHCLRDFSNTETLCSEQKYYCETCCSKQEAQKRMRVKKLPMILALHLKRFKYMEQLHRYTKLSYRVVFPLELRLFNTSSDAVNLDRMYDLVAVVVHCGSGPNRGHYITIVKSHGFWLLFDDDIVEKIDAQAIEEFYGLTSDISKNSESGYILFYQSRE
Procedure, shortened: as §1

USP47 = target: T2, USP47 (UniProt Q96K76)
T2 sequence (whole entry): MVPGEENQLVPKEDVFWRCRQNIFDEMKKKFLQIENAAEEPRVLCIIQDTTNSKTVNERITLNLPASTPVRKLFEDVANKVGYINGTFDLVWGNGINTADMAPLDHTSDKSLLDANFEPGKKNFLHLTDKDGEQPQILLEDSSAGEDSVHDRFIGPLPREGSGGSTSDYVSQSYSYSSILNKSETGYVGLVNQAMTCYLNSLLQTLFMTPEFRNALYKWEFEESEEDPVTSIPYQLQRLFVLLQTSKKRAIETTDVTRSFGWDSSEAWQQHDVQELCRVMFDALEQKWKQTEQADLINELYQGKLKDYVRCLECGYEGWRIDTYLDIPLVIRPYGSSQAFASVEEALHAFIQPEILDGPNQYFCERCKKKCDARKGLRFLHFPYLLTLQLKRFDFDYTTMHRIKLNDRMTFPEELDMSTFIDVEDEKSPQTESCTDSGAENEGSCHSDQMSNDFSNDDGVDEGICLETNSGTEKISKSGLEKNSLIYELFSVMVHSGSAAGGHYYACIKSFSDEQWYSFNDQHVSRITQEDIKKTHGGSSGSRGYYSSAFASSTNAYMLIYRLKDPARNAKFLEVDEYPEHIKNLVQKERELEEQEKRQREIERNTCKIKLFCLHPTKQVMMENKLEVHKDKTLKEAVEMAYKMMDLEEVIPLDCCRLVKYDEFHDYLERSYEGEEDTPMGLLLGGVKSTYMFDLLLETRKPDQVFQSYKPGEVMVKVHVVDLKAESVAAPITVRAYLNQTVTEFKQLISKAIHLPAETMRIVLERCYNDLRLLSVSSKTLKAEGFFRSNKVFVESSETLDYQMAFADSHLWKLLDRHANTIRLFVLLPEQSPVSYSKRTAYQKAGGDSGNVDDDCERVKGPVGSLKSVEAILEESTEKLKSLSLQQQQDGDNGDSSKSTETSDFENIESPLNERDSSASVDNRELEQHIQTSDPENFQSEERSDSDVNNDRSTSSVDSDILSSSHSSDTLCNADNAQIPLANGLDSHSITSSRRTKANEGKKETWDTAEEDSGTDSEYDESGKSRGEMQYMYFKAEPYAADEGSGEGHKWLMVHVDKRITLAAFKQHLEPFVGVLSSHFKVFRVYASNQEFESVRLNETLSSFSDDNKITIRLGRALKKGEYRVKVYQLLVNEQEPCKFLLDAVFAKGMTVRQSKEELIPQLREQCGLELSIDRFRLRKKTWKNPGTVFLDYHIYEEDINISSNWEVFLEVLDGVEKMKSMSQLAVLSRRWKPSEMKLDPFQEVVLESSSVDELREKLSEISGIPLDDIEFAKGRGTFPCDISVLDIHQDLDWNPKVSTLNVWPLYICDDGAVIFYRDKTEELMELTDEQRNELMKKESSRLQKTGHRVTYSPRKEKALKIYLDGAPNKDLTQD
Procedure, shortened: as §1

USP48 = target: T3, USP48 (UniProt Q86UV5)
T3 sequence (whole entry): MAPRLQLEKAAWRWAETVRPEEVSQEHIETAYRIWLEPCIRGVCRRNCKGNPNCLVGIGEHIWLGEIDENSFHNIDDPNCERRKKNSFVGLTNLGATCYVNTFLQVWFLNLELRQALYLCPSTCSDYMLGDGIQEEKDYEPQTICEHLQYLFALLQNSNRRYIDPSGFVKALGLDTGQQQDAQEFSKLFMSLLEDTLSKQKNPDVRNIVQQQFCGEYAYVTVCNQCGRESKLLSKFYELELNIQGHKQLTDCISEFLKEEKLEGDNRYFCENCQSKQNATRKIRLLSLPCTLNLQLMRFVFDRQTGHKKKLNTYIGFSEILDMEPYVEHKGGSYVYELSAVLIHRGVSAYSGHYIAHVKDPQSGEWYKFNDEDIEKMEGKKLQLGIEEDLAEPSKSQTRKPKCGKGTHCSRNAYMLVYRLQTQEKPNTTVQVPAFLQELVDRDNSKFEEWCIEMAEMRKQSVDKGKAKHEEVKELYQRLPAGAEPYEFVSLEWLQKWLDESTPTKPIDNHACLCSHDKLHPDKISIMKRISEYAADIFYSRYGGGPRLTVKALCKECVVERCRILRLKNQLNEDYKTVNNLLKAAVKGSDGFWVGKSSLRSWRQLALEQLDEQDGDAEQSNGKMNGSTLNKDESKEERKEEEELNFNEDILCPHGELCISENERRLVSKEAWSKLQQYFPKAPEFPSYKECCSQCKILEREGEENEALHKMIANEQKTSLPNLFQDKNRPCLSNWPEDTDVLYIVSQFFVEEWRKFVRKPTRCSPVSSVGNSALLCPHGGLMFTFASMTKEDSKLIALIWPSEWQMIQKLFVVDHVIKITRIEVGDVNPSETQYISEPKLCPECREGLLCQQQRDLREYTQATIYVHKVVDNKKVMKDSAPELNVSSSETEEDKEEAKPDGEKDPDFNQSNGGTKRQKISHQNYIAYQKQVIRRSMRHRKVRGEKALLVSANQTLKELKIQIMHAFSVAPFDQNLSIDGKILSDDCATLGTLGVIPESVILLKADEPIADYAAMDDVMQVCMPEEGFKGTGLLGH
Procedure, shortened: as §1

USP5 = target: T4, USP5 (UniProt P45974)
T4 sequence (whole entry): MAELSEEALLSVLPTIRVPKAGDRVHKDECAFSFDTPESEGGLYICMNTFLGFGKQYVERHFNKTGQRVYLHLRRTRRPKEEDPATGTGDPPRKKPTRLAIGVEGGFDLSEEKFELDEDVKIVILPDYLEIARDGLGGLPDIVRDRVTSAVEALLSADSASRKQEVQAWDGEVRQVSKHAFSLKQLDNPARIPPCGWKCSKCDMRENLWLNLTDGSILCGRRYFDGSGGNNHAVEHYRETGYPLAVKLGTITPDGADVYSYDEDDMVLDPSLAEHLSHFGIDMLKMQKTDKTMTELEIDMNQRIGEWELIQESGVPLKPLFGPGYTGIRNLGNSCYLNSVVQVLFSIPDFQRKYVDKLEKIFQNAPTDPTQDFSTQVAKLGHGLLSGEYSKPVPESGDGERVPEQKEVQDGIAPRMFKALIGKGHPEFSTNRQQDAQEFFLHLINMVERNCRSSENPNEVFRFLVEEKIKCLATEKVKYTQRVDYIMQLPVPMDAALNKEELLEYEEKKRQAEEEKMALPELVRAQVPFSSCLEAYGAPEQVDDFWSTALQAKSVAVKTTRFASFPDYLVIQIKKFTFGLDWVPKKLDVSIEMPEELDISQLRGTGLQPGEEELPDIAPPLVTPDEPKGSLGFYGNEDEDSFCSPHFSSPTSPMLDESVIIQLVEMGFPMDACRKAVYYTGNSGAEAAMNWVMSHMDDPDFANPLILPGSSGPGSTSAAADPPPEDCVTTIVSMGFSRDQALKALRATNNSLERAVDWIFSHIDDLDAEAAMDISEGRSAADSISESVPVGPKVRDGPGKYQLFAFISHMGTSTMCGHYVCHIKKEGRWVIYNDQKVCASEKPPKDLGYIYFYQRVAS
Procedure, shortened: as §1

USP54 = USP54 (UniProt Q70EL1)
Procedure, shortened: as §1

USP7 = USP7 (UniProt Q93009)
Chain of USP7 (Q93009 whole entry, looked up): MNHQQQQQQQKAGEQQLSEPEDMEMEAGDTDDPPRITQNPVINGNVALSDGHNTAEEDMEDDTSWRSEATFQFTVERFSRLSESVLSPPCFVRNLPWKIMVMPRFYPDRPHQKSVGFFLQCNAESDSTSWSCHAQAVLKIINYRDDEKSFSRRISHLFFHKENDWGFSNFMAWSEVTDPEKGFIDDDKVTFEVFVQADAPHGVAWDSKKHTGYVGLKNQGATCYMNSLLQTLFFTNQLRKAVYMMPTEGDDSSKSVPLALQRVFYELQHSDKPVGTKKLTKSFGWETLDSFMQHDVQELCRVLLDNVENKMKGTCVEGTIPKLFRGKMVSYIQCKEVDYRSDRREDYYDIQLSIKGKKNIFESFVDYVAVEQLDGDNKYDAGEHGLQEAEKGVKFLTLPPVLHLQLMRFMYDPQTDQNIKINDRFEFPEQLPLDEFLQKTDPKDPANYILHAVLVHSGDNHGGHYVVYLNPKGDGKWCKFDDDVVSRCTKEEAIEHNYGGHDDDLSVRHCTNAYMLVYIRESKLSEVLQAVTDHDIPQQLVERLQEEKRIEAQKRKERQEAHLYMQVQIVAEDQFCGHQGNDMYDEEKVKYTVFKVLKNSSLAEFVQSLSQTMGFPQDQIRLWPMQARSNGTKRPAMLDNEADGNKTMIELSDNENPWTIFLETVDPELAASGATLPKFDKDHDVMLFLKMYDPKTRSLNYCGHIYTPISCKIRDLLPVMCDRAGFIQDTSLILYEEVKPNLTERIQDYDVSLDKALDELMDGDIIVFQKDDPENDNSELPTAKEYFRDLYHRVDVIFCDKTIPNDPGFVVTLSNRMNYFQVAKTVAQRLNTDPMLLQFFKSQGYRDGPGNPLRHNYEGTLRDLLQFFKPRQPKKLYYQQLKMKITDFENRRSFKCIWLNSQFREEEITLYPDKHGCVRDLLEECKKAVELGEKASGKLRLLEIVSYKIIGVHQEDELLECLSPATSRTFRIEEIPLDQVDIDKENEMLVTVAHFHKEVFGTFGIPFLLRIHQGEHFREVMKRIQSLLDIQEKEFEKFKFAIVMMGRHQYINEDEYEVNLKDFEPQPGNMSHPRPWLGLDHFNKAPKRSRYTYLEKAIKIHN
Procedure, shortened: as §1

USP8 = target: T5, USP8 (UniProt P40818)
T5 sequence (whole entry): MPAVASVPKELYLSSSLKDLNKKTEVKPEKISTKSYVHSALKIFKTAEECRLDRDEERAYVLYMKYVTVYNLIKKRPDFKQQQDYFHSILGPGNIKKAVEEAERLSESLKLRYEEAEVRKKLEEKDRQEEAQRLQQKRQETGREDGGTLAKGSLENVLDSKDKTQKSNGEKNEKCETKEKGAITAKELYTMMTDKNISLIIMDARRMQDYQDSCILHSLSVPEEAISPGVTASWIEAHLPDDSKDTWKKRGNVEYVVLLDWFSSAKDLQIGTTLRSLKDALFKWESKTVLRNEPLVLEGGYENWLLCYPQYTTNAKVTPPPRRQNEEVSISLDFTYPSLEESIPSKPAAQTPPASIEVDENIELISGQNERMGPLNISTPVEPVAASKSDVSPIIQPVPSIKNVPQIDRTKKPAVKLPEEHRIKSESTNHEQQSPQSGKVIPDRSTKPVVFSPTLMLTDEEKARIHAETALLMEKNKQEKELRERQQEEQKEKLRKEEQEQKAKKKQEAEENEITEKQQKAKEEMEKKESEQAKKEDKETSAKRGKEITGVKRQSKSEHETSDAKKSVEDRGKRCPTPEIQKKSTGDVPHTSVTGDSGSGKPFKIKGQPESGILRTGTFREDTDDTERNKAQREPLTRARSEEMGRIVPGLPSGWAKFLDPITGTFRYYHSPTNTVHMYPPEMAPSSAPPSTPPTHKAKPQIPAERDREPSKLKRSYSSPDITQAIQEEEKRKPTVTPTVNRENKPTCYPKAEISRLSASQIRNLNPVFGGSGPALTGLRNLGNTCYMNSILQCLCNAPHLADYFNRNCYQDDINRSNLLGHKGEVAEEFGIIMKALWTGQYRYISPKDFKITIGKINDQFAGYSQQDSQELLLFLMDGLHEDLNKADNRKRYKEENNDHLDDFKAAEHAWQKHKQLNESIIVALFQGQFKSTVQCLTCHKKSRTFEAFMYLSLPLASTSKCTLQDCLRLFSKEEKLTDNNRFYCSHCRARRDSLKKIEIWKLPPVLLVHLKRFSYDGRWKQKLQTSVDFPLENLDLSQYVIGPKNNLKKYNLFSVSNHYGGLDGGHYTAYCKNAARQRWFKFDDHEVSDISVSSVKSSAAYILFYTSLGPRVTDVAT
Procedure, shortened: as §1

USP9X = USP9X (UniProt Q93008)
Chain of USP9X (Q93008 whole entry): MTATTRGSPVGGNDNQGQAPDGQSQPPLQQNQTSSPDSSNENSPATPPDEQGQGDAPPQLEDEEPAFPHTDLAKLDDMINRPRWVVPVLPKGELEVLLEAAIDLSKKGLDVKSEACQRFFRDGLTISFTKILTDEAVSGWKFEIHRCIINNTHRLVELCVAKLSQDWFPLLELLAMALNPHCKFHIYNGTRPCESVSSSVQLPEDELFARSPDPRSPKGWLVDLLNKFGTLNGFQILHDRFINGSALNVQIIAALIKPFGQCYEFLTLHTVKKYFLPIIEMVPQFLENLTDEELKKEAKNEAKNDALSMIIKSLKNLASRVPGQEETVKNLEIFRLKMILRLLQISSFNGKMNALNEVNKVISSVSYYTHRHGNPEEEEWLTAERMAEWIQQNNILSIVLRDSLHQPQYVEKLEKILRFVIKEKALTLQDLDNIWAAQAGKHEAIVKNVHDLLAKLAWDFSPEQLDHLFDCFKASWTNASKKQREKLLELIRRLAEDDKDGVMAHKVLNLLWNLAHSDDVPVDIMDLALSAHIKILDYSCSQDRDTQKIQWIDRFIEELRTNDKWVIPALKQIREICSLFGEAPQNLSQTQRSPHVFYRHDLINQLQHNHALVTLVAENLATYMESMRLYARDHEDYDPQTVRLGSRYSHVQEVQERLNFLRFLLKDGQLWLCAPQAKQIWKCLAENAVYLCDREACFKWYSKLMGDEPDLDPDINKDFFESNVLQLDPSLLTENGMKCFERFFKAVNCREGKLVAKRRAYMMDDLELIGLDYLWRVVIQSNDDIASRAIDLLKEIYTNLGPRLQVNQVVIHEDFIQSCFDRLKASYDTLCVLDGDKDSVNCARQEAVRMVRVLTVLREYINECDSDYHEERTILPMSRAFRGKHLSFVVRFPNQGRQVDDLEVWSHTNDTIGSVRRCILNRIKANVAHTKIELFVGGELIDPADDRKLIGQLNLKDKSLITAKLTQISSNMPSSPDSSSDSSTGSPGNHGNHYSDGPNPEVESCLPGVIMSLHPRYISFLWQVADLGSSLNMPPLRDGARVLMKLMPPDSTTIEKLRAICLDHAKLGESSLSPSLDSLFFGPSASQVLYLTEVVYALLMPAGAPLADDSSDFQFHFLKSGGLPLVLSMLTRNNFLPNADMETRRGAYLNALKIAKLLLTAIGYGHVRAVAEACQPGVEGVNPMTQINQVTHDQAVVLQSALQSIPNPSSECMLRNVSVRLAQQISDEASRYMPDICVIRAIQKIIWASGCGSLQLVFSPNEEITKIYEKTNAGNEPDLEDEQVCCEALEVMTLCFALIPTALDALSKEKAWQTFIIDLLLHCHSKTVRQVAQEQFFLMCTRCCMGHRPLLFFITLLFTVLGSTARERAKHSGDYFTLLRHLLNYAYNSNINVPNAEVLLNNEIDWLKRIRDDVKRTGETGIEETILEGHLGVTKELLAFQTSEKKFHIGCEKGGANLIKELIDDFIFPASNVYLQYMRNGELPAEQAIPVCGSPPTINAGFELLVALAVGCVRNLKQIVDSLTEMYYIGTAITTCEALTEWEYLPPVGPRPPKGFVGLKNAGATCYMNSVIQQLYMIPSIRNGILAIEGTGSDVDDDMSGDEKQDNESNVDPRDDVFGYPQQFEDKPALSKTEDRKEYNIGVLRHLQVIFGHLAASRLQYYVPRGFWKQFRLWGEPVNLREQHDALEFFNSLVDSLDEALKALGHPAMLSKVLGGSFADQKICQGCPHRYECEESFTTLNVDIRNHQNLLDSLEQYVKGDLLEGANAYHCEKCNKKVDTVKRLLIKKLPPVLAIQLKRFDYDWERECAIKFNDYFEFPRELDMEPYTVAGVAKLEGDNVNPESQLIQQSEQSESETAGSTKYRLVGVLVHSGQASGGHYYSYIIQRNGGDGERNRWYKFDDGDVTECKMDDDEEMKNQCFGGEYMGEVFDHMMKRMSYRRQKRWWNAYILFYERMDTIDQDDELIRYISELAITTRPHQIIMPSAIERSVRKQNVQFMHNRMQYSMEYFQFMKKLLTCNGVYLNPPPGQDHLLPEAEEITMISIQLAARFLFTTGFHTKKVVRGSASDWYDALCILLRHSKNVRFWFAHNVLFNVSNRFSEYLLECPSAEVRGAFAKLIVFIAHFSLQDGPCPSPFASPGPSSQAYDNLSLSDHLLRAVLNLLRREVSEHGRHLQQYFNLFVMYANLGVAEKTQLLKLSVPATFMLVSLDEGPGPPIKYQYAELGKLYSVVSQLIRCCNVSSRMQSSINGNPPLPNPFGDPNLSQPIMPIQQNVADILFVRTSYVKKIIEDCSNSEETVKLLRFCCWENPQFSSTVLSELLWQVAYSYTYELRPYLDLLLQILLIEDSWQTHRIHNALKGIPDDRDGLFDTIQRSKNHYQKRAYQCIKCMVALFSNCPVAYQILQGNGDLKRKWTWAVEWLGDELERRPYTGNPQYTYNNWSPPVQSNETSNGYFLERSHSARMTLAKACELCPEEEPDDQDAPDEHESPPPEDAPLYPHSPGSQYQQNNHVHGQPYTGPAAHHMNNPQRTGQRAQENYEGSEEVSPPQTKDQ
Procedure, shortened: as §1

UniProt O00487 = target: UniProt O00487
Chain of UniProt O00487 (O00487 whole entry): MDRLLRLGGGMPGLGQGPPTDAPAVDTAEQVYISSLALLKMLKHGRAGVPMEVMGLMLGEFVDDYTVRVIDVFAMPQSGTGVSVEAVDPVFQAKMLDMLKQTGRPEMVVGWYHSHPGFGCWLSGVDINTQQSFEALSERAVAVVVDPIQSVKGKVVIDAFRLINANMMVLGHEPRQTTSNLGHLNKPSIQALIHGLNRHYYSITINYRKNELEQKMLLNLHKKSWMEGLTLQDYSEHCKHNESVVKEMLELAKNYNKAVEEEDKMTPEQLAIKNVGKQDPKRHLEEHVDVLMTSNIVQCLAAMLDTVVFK
Procedure, shortened: as §1

Measured: log2 ratio of Biotin-Ahx-Ub-VS probe labelling

O=C(CCl)Nc1cc2c(cc1Cl)OCCCO2
inactive: USP42 0.621 | USP46 0.0317 | USP47 -0.676 | USP48 -0.438 | USP5 0.232 | USP54 -0.0568 | USP7 -0.0845 | USP8 -0.029 | USP9X 0.118 | UniProt O00487 -0.147
